The source of these data is PubChem BioAssay (NCI).

Common to all, as to assay: NCI-60 one-dose screen, 48 h (100 = growth as untreated, 0 = no growth, -100 = all killed)
One assay relates to NCI-H23 lung. To be noted: 10 µM unless noted.
The next assay has as its system NCI-H226 lung. To be noted: 10 µM unless noted.
Another assay has as its system NCI-H322M lung. To be noted: 10 µM unless noted.
Another assay deals with HOP-62 NSCLC. The note with it: 10 µM unless noted.
In another assay the test system is NCI-H460 lung. The note with it: 10 µM unless noted.
In a further assay the test system is HOP-92 NSCLC. The note with it: 10 µM unless noted.
The subject of the next assay is NCI-H522 lung. The note with it: 10 µM unless noted.
The test system of a further assay is A549/ATCC NSCLC. To be noted: 10 µM unless noted.
A further assay relates to 786-0 renal. To be noted: 10 µM unless noted.
The next assay has as its system COLO 205 colon. The note with it: 10 µM unless noted.
A further assay deals with DU-145 prostate. To be noted: 10 µM unless noted.
The subject of the next assay is K-562 leukemia. The note with it: 10 µM unless noted.
For the next assay, the system named is MALME-3M melanoma. The note with it: 10 µM unless noted.
A further assay deals with MDA-MB-231 breast. The note with it: 10 µM unless noted.
In a further assay the test system is RXF 393 renal. The note with it: 10 µM unless noted.
A further assay concerns SF-268 CNS. The note with it: 10 µM unless noted.
The next assay deals with SF-295 CNS. The note with it: 10 µM unless noted.
The test system of the next assay is SF-539 CNS. To be noted: 10 µM unless noted.
The next assay has as its system UACC-257 melanoma. The note with it: 10 µM.
The next assay concerns M14 melanoma. The note with it: 10 µM unless noted.

The panel holds about 83,000 compounds, 20% with a hit somewhere; the sample as a whole holds those more often.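 Testing used 96-well plates and a 48-hour single-concentration exposure. Example: -40 means 40% of the starting cells died.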 A number with no mark means an inactive call. Calls of active or inactive are those of the source. How the source made its calls: active means growth percent below 10; inactive means the rest.

Regarding `CC1CCc2c(sc3nc(SCC(=O)N/N=C/c4ccc(Cl)cc4)n(-c4ccccc4)c(=O)c23)C1` (centres undefined), the growth in the assay with NCI-H23 lung was 90.7%; with NCI-H226 lung, 91%; in the assay on NCI-H322M lung, 98.1%; in the assay with HOP-62 NSCLC, 78.4%; in the assay on NCI-H460 lung, 107%; in the assay with HOP-92 NSCLC it was 107%. For the same molecule, the growth is 93.6% in the assay with NCI-H522 lung; 101% in the assay on A549/ATCC NSCLC; 96.5% in the assay on 786-0 renal; 135% in the assay on COLO 205 colon; 97.8% with DU-145 prostate; 100% in the assay on K-562 leukemia. Besides, the growth in the assay on MALME-3M melanoma is 99%; with MDA-MB-231 breast, 89.5%; in the assay on RXF 393 renal, -2.72% (active); in the assay on SF-268 CNS, 81.6%; in the assay with SF-295 CNS, 95.2%; with SF-539 CNS it was 90%. The growth in the assay on UACC-257 melanoma and in the assay with M14 melanoma was 102% throughout.
Consider `COc1ccc(OC)c([C@H]2c3[nH]c4ccccc4c3C[C@H]3C(=O)N(CCCCCCC(=O)NO)CC(=O)N23)c1`, for which the growth was 100% in the assay on NCI-H23 lung; 103% with NCI-H226 lung; 93.3% with NCI-H322M lung; 85.4% in the assay on HOP-62 NSCLC; 87.1% in the assay on NCI-H460 lung; 82% with HOP-92 NSCLC. Also, the growth in the assay with NCI-H522 lung was 69.2%; with A549/ATCC NSCLC, 106%; in the assay on 786-0 renal, 99.5%; with COLO 205 colon, 86.4%; with DU-145 prostate it was 90.1%; in the assay on K-562 leukemia it was 54.2%. The growth with MALME-3M melanoma is 61.6%; with MDA-MB-231 breast, 82.3%; in the assay on RXF 393 renal it was 107%; in the assay on SF-268 CNS, 104%; in the assay on SF-295 CNS, 94.7%; with SF-539 CNS, 78.5%. In addition, the growth in the assay with UACC-257 melanoma was 67.2%; in the assay on M14 melanoma, 83.3%.
Take `CC(C)N=C(N/C(N)=N/c1nc2ccccc2s1)NC(C)C`: the growth in the assay with NCI-H23 lung is 47.5%; in the assay with NCI-H226 lung it was 67.2%; in the assay with NCI-H322M lung, 62.2%; in the assay with HOP-62 NSCLC it was 55.4%; with NCI-H460 lung, 48.8%; with HOP-92 NSCLC it was 30.8%. In addition, the growth with NCI-H522 lung is 85.1%; with A549/ATCC NSCLC, 69.3%; in the assay with 786-0 renal, 58.5%; in the assay with COLO 205 colon it was 55.6%; with DU-145 prostate, 85.6%; in the assay with K-562 leukemia it was 23.1%. For the same molecule, the growth is 75.4% in the assay with MALME-3M melanoma; 56.3% in the assay on MDA-MB-231 breast; 51.9% with RXF 393 renal; 81.3% with SF-268 CNS; 43.8% with SF-295 CNS; 52.3% in the assay with SF-539 CNS. Moreover, the figures for the growth in the assay with UACC-257 melanoma and in the assay with M14 melanoma were 87.9% and 58%, respectively.
Turning to `CCC(CC)n1c(=O)c(SC2=NC3C(NN2)N(CC)C(=O)N3CC)c(C(=O)O)c2ccccc21` (centres undefined), the growth in the assay on NCI-H23 lung was 11.7%; in the assay with NCI-H226 lung, 36.1%; in the assay on NCI-H322M lung it was 54.7%; in the assay with HOP-62 NSCLC, 33.6%; in the assay with NCI-H460 lung, 3.21% (active); with HOP-92 NSCLC it was 21.7%. The growth is -45% (active) in the assay on NCI-H522 lung; 36.5% in the assay on A549/ATCC NSCLC; 27.9% with 786-0 renal; -53.4% (active) in the assay with COLO 205 colon; 16.2% with DU-145 prostate; 11.1% with K-562 leukemia. The growth is 68.1% in the assay on MALME-3M melanoma; 19.1% in the assay on MDA-MB-231 breast; 13.4% with RXF 393 renal; 52.4% in the assay with SF-268 CNS; 22.3% in the assay with SF-295 CNS; 3.93% (active) in the assay with SF-539 CNS. Besides, the growth is 59.9% in the assay with UACC-257 melanoma and 16% in the assay on M14 melanoma.
For `COc1ccc(/C=C/C(=O)c2nnn(-c3ccc(Br)cc3)c2C)cc1OC`, the growth with NCI-H23 lung is 59.9%; with NCI-H226 lung it was 70.7%; with NCI-H322M lung, 95.3%; with HOP-62 NSCLC it was 88.1%; in the assay on NCI-H460 lung it was 84.3%; in the assay on HOP-92 NSCLC it was 81%. Further, the growth is 67.7% in the assay with NCI-H522 lung; 73.6% with A549/ATCC NSCLC; 93.5% in the assay with 786-0 renal; 90.4% in the assay on COLO 205 colon; 73.5% with DU-145 prostate; 19.2% with K-562 leukemia. Besides, the growth with MALME-3M melanoma is 83%; with MDA-MB-231 breast, 83.3%; in the assay on RXF 393 renal, 80.3%; in the assay on SF-268 CNS, 89.4%; with SF-295 CNS it was 80.2%; in the assay with SF-539 CNS, 83.7%. Further, the growth in the assay with UACC-257 melanoma is 85.3%; with M14 melanoma, 60.4%.
On to `COc1c([C@@H](CC(C)C)OC(C)=O)ccc2c1C(=O)OCc1cc(C)cc(O)c1O2`, for which the growth with NCI-H23 lung is 23.7%; in the assay on NCI-H226 lung, 43.5%; in the assay with NCI-H322M lung, 54.3%; with HOP-62 NSCLC, 24.5%; in the assay on NCI-H460 lung, 8.61% (active); in the assay on HOP-92 NSCLC, 3.04% (active). Besides, the growth with NCI-H522 lung was 20.2%; in the assay with A549/ATCC NSCLC, 13.6%; in the assay on 786-0 renal, 80.5%; in the assay on COLO 205 colon, 9.55% (active); in the assay with DU-145 prostate it was 26.7%; in the assay with K-562 leukemia, 16.9%. Moreover, the growth in the assay with MALME-3M melanoma is 19%; in the assay on MDA-MB-231 breast, 35.7%; in the assay with RXF 393 renal it was 64.1%; with SF-268 CNS it was 33%; in the assay on SF-295 CNS it was 31.8%; with SF-539 CNS, 55.6%. Besides, in the assay on M14 melanoma, the growth was 44.3%.
On to `CCn1c2ccc(/C=N/NS(=O)(=O)CCN(C)C)cc2c2cc(/C=N/NS(=O)(=O)CCN(C)C)ccc21`, for which the growth in the assay with NCI-H23 lung is 97.4%; in the assay on NCI-H226 lung, 96.5%; in the assay with NCI-H322M lung, 85.7%; with HOP-62 NSCLC, 82.7%; in the assay on NCI-H460 lung, 101%; in the assay with HOP-92 NSCLC, 92.2%. The growth is 86.6% in the assay with NCI-H522 lung; 101% in the assay on A549/ATCC NSCLC; 92% in the assay on 786-0 renal; 115% in the assay with COLO 205 colon; 105% with DU-145 prostate; 94.1% in the assay on K-562 leukemia. The growth is 85.3% with MALME-3M melanoma; 89.7% in the assay with MDA-MB-231 breast; 96.6% in the assay on RXF 393 renal; 90.2% with SF-268 CNS; 103% in the assay on SF-295 CNS; 90.5% in the assay on SF-539 CNS. The growth with UACC-257 melanoma was 103%; in the assay with M14 melanoma, 104%.
